# About 83,000 compounds went through this panel and 20% of them were active in at least one assay; those are over-represented in the sample as a whole.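 Cell lines were cultured in 96-well plates, exposed to a single compound concentration, and assessed for percent growth 48 hours later.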 Unmarked numbers belong to inactive results. Activity calls are given as the source filed them. Rule for the calls: active = growth percent below 10; inactive = the rest.
# Tested on: MDA-MB-468 breast
# Assay: NCI-60 one-dose screen, 48 h (100 = growth as untreated, 0 = no growth, -100 = all killed)
# Settings: 10 µM unless noted
row,SMILES,growth
1,Cn1c(O)c(N=NC(=O)c2cc(-c3ccccc3)on2)c2ccccc21,107%
2,OC(c1ccccc1)c1nnc(SCc2ccccc2)n1Cc1ccccc1 (stereo not given),88.5%
3,O=C(O)c1ccc(-n2cc(/C=N/Nc3ccccc3)c(-c3ccc(F)cc3F)n2)cc1,89.3%
4,Clc1cnc(Nc2ccc(OCCN3CCCC3)cc2)nc1NCc1ccco1,16.6%
5,CCCNc1ccc(C2=NCCCN2)cc1,87.9%
6,O=C(NCCc1ccc(O)c(O)c1)C12CC3CC(CC(C3)C1)C2,87.4%
7,c1csc(-c2nc(-c3cc4ccccc4c(N4CCOCC4)n3)cs2)c1,5.77% (active)
8,Cc1nc2sc(C(=O)Nc3cccc(Cl)c3)c(N)c2cc1C(O)c1ccccc1 (stereo not given),15.3%
9,O=C(Cc1nc2ccc([N+](=O)[O-])cc2nc1CC(=O)c1ccccc1)c1ccccc1,68.9%
10,COc1cccc(N2CCN(c3ncnc4cc[nH]c34)CC2)c1,18.8%
11,COc1ccc2c(c1)[n+]([O-])c(C(=O)/C=C/C=C(\Cl)c1cc(OC)c(OC)c(OC)c1)c(C)[n+]2[O-],62.2%
12,CC(C)(C)Nc1nc2c(OCCc3ccccc3)cccn2c1-c1ccc([N+](=O)[O-])cc1,-19.5% (active)
13,O=C(/C=C/c1ccc(Cl)cc1)c1ccc(Nc2nc(NCCO)nc(Nc3ccc(Cl)cc3)n2)cc1,68.4%
14,O=C(NCc1ccc(F)cc1)C1CN(c2ccc(Cl)cc2)N(c2ccc(Cl)cc2)C1=O (stereo not given),43.1%
15,O=C(O)c1cccc(-n2ncc(Cl)c(Cl)c2=O)c1,74.5%
16,O=C(O)CNC(=O)CN1C(=O)c2ccccc2C1=O,106%
17,Cn1c(=O)[nH]c(=O)c2nc(CCC(=O)NCCC(=O)O)c(=O)[nH]c21,102%
18,Nc1nc(N)c(-c2ccc(Cl)cc2)c(/C=C/c2ccc([N+](=O)[O-])cc2)n1,64.7%
19,CCN=C1C=CC(=C(c2ccc(N(C)C)cc2)c2ccc(N(C)C)cc2)c2ccccc21,-26.8% (active)
20,Cn1cc(-c2csc(-c3c[nH]c4ccc(Br)cc34)n2)c2ccnc(Cl)c21,14%

row,SMILES,growth
1,Nc1c(C(=O)Nc2ccccc2)sc2nc3c(cc12)CCC3,49.7%
2,O=C(Nc1ccc(-n2ccc3c(NC(=O)c4ccccc4)ncnc32)cc1)c1cccc(C(F)(F)F)c1,58.6%
3,COc1ccc(C(=O)OC2C(OC3C(O)COC(O[C@H]4C[C@H]5[C@@H]6CC=C7C[C@@H](O)CC[C@]7(C)[C@H]6CC[C@]5(C)[C@H]4[C@H](C)C(=O)CCC(C)C)C3OC(C)=O)OCC(O)C2O)cc1 (stereo not given in full),-34.1% (active)
4,COc1cc(CNC(=O)CCSc2nc3ccccc3c(=O)n2Cc2cc(OC)c(OC)c(OC)c2)cc(OC)c1OC,1.82% (active)
5,COc1cc(-c2cc(C(=O)N3CCN(C(=O)c4ccccc4NCc4cccs4)CC3)nc3cc(-c4ccccc4)nn23)cc(OC)c1OC,64.6%
6,COc1ccc(-c2nnc(/N=C3/C(=O)Nc4ccc(Br)cc43)o2)cc1,90.7%
7,CC1(c2ccccc2)OC1C(=O)O (stereo not given),99.2%
8,Cc1ccc(N2C(=O)/C(=C/C=C/c3ccco3)SC2=S)cc1,50.7%
9,N#Cc1c(-c2cccs2)cc(-c2cccnc2)[nH]c1=O,101%
10,O=C1/C(=C/c2ccc([N+](=O)[O-])s2)Oc2cc(Cl)ccc21,-17.8% (active)
11,O=C(Cc1ccc(F)c(Cl)c1)Nc1cc(C2(C(F)(F)F)CC2)nn1Cc1ccccc1,23.9%
12,Cc1ccc(NC2=C(Cl)C(=O)c3nc(C)ccc3C2=O)c(C)c1,-70.2% (active)
13,O=C(CN1C(=O)NC2NC(=O)NC21)N/N=C/c1ccccc1[N+](=O)[O-] (stereo not given),98.5%
14,NC(N)=NC1CCCCC1,88.8%
15,NC1=C(C/C(N)=N\O)C(c2ccccc2Cl)c2c(ccc3ccccc23)O1 (stereo not given),61.6%
16,NS(=O)(=O)c1ccc(-n2nc(-c3ccc(Cl)cc3)ccc2=O)cc1,56.9%
17,CC(C)CCSc1nc(-c2ccc(F)cc2)c(C#N)c(N2CCN(C)CC2)n1,98.3%
18,CN(CCCCN(C[C@H]1Cc2ncccc2CN1)[C@H]1CCCc2cccnc21)C1CCC(F)(F)CC1,95.3%
19,CC[C@H](C)[C@H](NC(=O)[C@H](CCCCN)NC(=O)[C@H](CCCCN)NC(=O)[C@@H](NC(=O)[C@@H](NC(=O)[C@@H](N)Cc1cnc[nH]1)[C@@H](C)CC)[C@@H](C)CC)C(=O)N[C@@H](CCCNC(=N)N)C(=O)N[C@H](C(=O)N[C@@H](Cc1c[nH]c2ccccc12)C(=O)N[C@@H](Cc1ccc(O)cc1)C(=O)N[C@@H](CCCNC(=N)N)C(=O)N[C@@H](CCCCN)C(=O)N[C@@H](C)C(=O)N[C@@H](Cc1c[nH]c2ccccc12)C(=O)N[C@@H](Cc1cnc[nH]1)C(=O)N[C@H](C(=O)N[C@@H](CC(C)C)C(=O)NCC(=O)N[C@@H](CCCCN)C(=O)N[C@H](C(N)=O)C(C)C)C(C)C)[C@@H](C)O,59.2%
20,O=C(N/N=C/c1ccc(Cl)cc1)c1ccc(NC(=O)c2ccccn2)cc1,78.2%

# From PubChem BioAssay (NCI)
